Compounds with a hit are over-represented: about 11% of the library has one in this group of screens.
AMA1 RON2 block = disrupts binding of P. falciparum AMA1 to RON2 | Potency, µM (top dose mostly 58.2 µM), inactives show top-dose activity change, negative = inhibition, usual class: inhibitors | actives 0.2% (n = 360,000) | AlphaScreen AMA1-biotinylated RON2 peptide binding;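 note: 0% = vehicle wells and -100% = peptide control; nearly all actives have a fitted effect of over 45% in size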
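AMA1 (3D7) with his tag at 25 nM final met compounds first, then biotinylated RON2 peptide at 25 nM; detection used donor plus acceptor beads, 10 µg/mL apiece, read by AlphaScreen after 30 min at room temperature.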
HCV inhibitor = HCV inhibition; Huh7.5.1 HCVcc-Cre infection, luciferase reporter, 44 h; Potency, µM (series often up to 41.8 µM), for inactives: at the highest dose activity change, negative = inhibition, hits mostly inhibitors; actives 3.4% (n = 340,000)
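Whole-lifecycle infectious HCVcc-Cre system; cells 1,000/well, compound then virus (~0.5 moi) added 4 h after plating, 44 h culture. Luciferase read 15 sec following 15 min substrate incubation, room temp.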
Pf growth 48h = P. falciparum growth inhibition at 48 hours (one generation); actives 5.9% (n = 310,000); Potency, µM (series often up to 28.7 µM), inactives show top-dose activity change, negative = inhibition, usual class: inhibitors; P. falciparum luciferase growth in erythrocytes, 48 h
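Parasite viability was followed by luminescence of a genomically integrated firefly luciferase. Cultures held 0.1% parasitemia at 2% hematocrit (final), incubated under 5% CO2 at 37 C.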
AmpC detergent = AmpC beta-lactamase inhibition with detergent present; P00811; AmpC hydrolysis of nitrocefin, absorbance 480 nm, 0.01% Triton; Potency, µM (titrated, usually from 114 µM), inactives show at the top dose activity change, negative = inhibition, hits mostly inhibitors; actives 0.041% (n = 370,000); AID 485294;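 note: 0% = no-compound wells and -100% = no-enzyme wells; nearly all actives have a fitted effect of over 25% in size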
Target sequence (P00811 whole entry, looked up): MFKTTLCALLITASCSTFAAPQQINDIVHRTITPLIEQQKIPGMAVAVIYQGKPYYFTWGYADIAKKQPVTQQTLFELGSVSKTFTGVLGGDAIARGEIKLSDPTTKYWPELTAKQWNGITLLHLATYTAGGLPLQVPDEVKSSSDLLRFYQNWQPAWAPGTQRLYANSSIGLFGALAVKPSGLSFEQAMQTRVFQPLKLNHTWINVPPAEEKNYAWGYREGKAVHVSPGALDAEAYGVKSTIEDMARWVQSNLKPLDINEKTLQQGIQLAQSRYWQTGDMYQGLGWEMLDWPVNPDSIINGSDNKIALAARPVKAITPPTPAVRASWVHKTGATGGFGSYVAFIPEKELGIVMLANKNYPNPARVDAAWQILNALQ
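AmpC (5.3 nM in the dispensed reagent) in 20 mM phosphate pH 7.0 with 0.01% (detergent screen) or 0.0001% Triton X-100 was preincubated with compounds for 15 min at room temperature. Nitrocefin was then added from an 800 uM solution, and hydrolysis was followed at 480 nm.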
Pf growth 96h = P. falciparum growth inhibition at 96 hour, primary screen for plastid delayed-death inhibitors; P. falciparum luciferase reporter growth, 96 h; Potency, µM (top dose mostly 28.7 µM), without a hit: top-dose activity change, negative = inhibition, most hits filed as inhibitors; actives 6.9% (n = 320,000)
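Two parasite generations (96 h, 37 C, 5% CO2) of compound exposure in infected erythrocytes (0.05% parasitemia, 2% hematocrit). Luciferase-reporter P. falciparum; decreased luminescence indicates inhibited growth, aimed at apicoplast-acting delayed death.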
AmpC inh no detg = blocks E. coli AmpC beta-lactamase in detergent-free assay; P00811; AmpC nitrocefin hydrolysis, absorbance 480 nm, 0.0001% Triton; Potency, µM (series often up to 57.1 µM), inactives show at the highest dose activity change, negative = inhibition, most hits filed as inhibitors; actives 0.52% (n = 330,000);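 note: plate controls were no compound for no effect and no enzyme for full effect; nearly all actives have a fitted effect of over 20% in size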
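AmpC (5.3 nM in the dispensed reagent) in 20 mM phosphate pH 7.0 with 0.01% (detergent screen) or 0.0001% Triton X-100 was preincubated with compounds for 15 min at room temperature. Nitrocefin was then added from an 800 uM solution, and hydrolysis was followed at 480 nm.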
Active calls of the source: *. Calls come from the whole dose curve; as a rule, active = well fitted curve in the direction sought with a large enough effect; inconclusive = small, poorly fitted or top-dose-only effect, or another doubt; inactive = no such curve, though single readings can be large; an effect the other way counts as inactive or inconclusive. Unless noted, % is set by controls: 0 for no effect and ±100 for the full control effect; potency is the fitted concentration of half-maximal effect.

CCC(C)(C)NC(=O)C(c1cccc(OC)c1OC)N(Cc1ccc(OC)cc1)C(=O)CCC(=O)Nc1cc(C)on1 (stereo unspecified) was read as AMA1 RON2 block -1%, HCV inhibitor -10%, Pf growth 48h 8.3µM*, AmpC detergent 0%, Pf growth 96h 9% and AmpC inh no detg 130%.
For C#CCOCCOCCOCCNc1nc(N2CCOCC2)nc(N2CCN(C(=O)CCCCCCCCCCNC(=O)[C@@H](CCC(=O)O)n3cc(CCCCCN)nn3)CC2)n1 the results were AMA1 RON2 block 4%, HCV inhibitor 1%, Pf growth 48h 15µM*, AmpC detergent -12%, Pf growth 96h inconclusive and AmpC inh no detg 299%.
Screening CCCCCc1nn2cc(-c3ccccc3)nc2s1 returned AmpC detergent 0%.
COc1ccc([C@@H]2[C@@H]3C(=O)N(C(C)(C)C)C(=O)[C@@H]3[C@]3(CC(C)C)C(=O)N(c4ccccc4)C(=O)N23)cc1 was read as AMA1 RON2 block 0%, HCV inhibitor 8%, Pf growth 48h inconclusive, AmpC detergent -7%, Pf growth 96h inconclusive and AmpC inh no detg 127%.
CCCCOc1ccc(Br)cc1CSC(=N)N was read as AMA1 RON2 block -21%, HCV inhibitor 2µM*, Pf growth 48h 4.7µM*, AmpC detergent -10%, Pf growth 96h inconclusive and AmpC inh no detg -6%.
CSc1nc2ccc(Cl)cc2[nH]1 was read as AMA1 RON2 block -4%, HCV inhibitor inconclusive, Pf growth 48h 32%, AmpC detergent 1%, Pf growth 96h 1% and AmpC inh no detg -3%.
Screening Cc1ccc(CN2CCNC(=O)C2CC(=O)N(C)Cc2cnccn2)cc1 (stereo unspecified) returned AMA1 RON2 block 31%, HCV inhibitor 5%, Pf growth 48h 28%, AmpC detergent -10%, Pf growth 96h 13µM* and AmpC inh no detg -1%.
`O=C(/C=C/c1ccccc1)CC(=O)c1ccccc1O` gave AMA1 RON2 block 82%, HCV inhibitor 11µM*, Pf growth 48h 8%, AmpC detergent -1%, Pf growth 96h inconclusive and AmpC inh no detg -42%.
Screening CCOC(=O)c1cccc(NC(=O)CC2C(=O)N(c3ccccc3)C(=O)N2Cc2ccco2)c1 (stereo unspecified) returned AmpC detergent 5%.
For O=C(CSCc1ccc(Cl)cc1)Nc1ccc(S(=O)(=O)N2CCCCCC2)cc1 the results were AMA1 RON2 block 4%, HCV inhibitor -15%, Pf growth 48h inconclusive, AmpC detergent -9%, Pf growth 96h 13µM* and AmpC inh no detg -21%.
Screening CCNC(=S)NN=C1c2ccccc2-c2ccccc21 returned AMA1 RON2 block 1%, HCV inhibitor 16µM*, Pf growth 48h -19%, AmpC detergent -9%, Pf growth 96h 4.7µM* and AmpC inh no detg -35%.
Screening CC[n+]1c(/C=C/c2ccc(OC(C)=O)c(OC)c2)ccc2ccccc21 returned AMA1 RON2 block -1%, HCV inhibitor -23%, Pf growth 48h inconclusive, AmpC detergent -3%, Pf growth 96h inconclusive and AmpC inh no detg 9%.
COc1cc(S(=O)(=O)Nc2ccccc2)ccc1N=Cc1c(C)[nH]n(-c2ccc(C)cc2)c1=O was read as HCV inhibitor -11%, Pf growth 48h -19%, AmpC detergent -13%, Pf growth 96h 24% and AmpC inh no detg -43%.
Screening CCn1c(=O)c2sccc2n2c(CCCC(=O)N3CCN(c4cc(C)ccc4C)CC3)nnc12 returned AmpC detergent 12%.
COc1cccc(NS(=O)(=O)c2ccc3[nH]cc(C(=O)NCCC(C)C)c(=O)c3c2)c1 was read as AMA1 RON2 block 10%, HCV inhibitor inconclusive, Pf growth 48h 9.3µM*, AmpC detergent -3%, Pf growth 96h 61% and AmpC inh no detg -43%.
CC(=O)C1=C(C)Nc2ncnn2C1c1ccccc1 (stereo unspecified) was read as AMA1 RON2 block -2%, HCV inhibitor 17%, Pf growth 48h 32%, AmpC detergent -6%, Pf growth 96h 0.33µM* and AmpC inh no detg 1%.
Screening O=C(N/N=C/c1ccc(OC(F)F)cc1)c1ccc(CSc2nc3ccccc3[nH]2)cc1 returned AMA1 RON2 block 10%, HCV inhibitor -28%, Pf growth 48h -28%, AmpC detergent -10%, Pf growth 96h 13µM* and AmpC inh no detg -40%.
Cc1ccc(-n2c(C)nc3c(cnn3-c3ccccc3Cl)c2=O)cc1C was read as AMA1 RON2 block 0%, HCV inhibitor -2%, AmpC detergent 0%, Pf growth 96h 3.7µM* and AmpC inh no detg 16%.
For O=C(NCCCNc1ccnc2cc(Cl)ccc12)c1ccccc1F the results were AMA1 RON2 block 7%, HCV inhibitor 10µM*, Pf growth 48h 0.47µM*, AmpC detergent 0%, Pf growth 96h 0.41µM* and AmpC inh no detg -10%.
CC(C)(C)OC(=O)NCCCC[C@@H](C(=O)N1CCN(C(=O)OC(C)(C)C)CC1)n1cc(CCC(=O)O)nn1 was read as AMA1 RON2 block -1%, HCV inhibitor 22%, Pf growth 48h 25%, AmpC detergent -6%, Pf growth 96h 39% and AmpC inh no detg -2%.
For COc1cccc(CSc2nc3cc(OC)c(OC)cc3c3nc(CCn4nc(C)cc4C)nn23)c1 the results were AmpC detergent 0%.
Screening COC(=O)c1ccccc1NC(=O)Cn1c(=O)n(CCCCC(=O)NCc2ccc3c(c2)OCO3)c(=O)c2ccccc21 returned AmpC detergent 1%.
`CCN1CCN(c2cc(C)c3cc(NC(=O)c4ccccc4F)ccc3n2)CC1` gave AmpC detergent inconclusive, Pf growth 96h 4.7µM* and AmpC inh no detg 115%.
For CC1CCCC(C)N1C(=O)CCN1C(=O)C2C3C=CC(C3)C2C1=O (stereo unspecified) the results were AMA1 RON2 block -8%, HCV inhibitor 15%, Pf growth 48h 27%, AmpC detergent inconclusive, Pf growth 96h 1.7µM* and AmpC inh no detg -12%.
Screening CCOC(=O)c1ccc(N2C(=O)c3n[nH]c(C)c3C2c2ccc(OCC)cc2)cc1 (stereo unspecified) returned AmpC detergent 4%.
